Measurements from paper PMC8384837, “Expanding the binding specificity for RNA recognition by a PUF domain”.

What was measured:
Assay in all cases: yeast three-hybrid, YBZ-1, SC-Leu-His + 0.5 mM 3-AT, 4 days
Details in all cases: tags: N-Gal4 AD-HA kept; label: inside an RPR1-promoter hybrid RNA with tandem MS2 sites; ssRNA
PUM1 PUF domain R5-RRP = PUM1 PUF domain R5-RRP (Homo sapiens, UniProt Q14671 828-1176, C1007R;Q1011P)
In short: (§1)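 Pumilio-1 PUF domain libraries, randomized (NNK) at the three base-contacting residues of each repeat, were co-expressed with matching RNA elements from a centromeric plasmid in strain YBZ-1 (LexA–MS2 coat fusion, HIS3 reporter). Transformants were plated on SC-Leu (input) and SC-Leu-His + 0.5 mM 3-AT (selection) for four days, and repeat regions were PCR-amplified and Illumina-sequenced. The interaction score is the log2 change in variant frequency from input to selection, with pseudocount 1 where absent.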

PUM1 PUF domain R3-MRS = PUM1 PUF domain R3-MRS (Homo sapiens, UniProt Q14671 828-1176, C935M;Q939S)
In short: as §1

PUM1 PUF domain R3-RPG = PUM1 PUF domain R3-RPG (Homo sapiens, UniProt Q14671 828-1176, C935R;R936P;Q939G)
In short: as §1

PUM1 PUF domain R6-VWA = target: T1, PUM1 PUF domain R6-VWA (Homo sapiens, UniProt Q14671 828-1176, N1043V;Y1044W;Q1047A)
T1 sequence: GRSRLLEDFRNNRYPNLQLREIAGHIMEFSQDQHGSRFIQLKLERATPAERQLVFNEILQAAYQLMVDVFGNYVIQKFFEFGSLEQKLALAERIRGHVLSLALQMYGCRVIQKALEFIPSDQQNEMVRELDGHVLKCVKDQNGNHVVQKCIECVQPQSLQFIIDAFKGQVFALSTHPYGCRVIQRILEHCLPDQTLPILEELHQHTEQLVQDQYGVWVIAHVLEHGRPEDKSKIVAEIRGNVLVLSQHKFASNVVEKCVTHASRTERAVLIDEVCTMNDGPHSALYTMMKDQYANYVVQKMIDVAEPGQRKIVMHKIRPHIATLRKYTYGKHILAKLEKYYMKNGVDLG
In short: as §1

PUM1 PUF domain R4-GNR = PUM1 PUF domain R4-GNR (Homo sapiens, UniProt Q14671 828-1176, N971G;H972N;Q975R)
In short: as §1

PUM1 PUF domain R5-LWA = PUM1 PUF domain R5-LWA (Homo sapiens, UniProt Q14671 828-1176, C1007L;R1008W;Q1011A)
In short: as §1

PUM1 PUF domain R7-RQL = PUM1 PUF domain R7-RQL (Homo sapiens, UniProt Q14671 828-1176, S1079R;N1080Q;E1083L)
In short: as §1

PUM1 PUF domain R1-YWR = PUM1 PUF domain R1-YWR (Homo sapiens, UniProt Q14671 828-1176, S863Y;R864W;Q867R)
In short: as §1

PUM1 PUF domain R4-PWN = PUM1 PUF domain R4-PWN (Homo sapiens, UniProt Q14671 828-1176, N971P;H972W;Q975N)
In short: as §1

PUM1 PUF domain R4-DFT = PUM1 PUF domain R4-DFT (Homo sapiens, UniProt Q14671 828-1176, N971D;H972F;Q975T)
In short: as §1

Sequence of PUM1 PUF domain R5-RRP (Q14671 828-1176 C1007R/Q1011P): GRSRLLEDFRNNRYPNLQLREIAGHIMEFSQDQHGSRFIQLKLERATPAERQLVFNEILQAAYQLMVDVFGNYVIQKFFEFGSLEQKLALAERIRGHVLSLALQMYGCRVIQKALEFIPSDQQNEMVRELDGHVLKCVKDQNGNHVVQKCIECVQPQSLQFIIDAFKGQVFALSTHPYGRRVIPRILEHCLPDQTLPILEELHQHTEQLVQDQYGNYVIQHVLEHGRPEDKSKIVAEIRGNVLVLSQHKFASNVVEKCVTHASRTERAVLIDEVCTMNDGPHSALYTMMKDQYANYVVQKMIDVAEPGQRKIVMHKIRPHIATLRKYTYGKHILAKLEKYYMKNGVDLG
Sequence of PUM1 PUF domain R5-LWA (Q14671 828-1176 C1007L/R1008W/Q1011A): as the sequence (Q14671 828-1176 C1007R/Q1011P) above, with R180L, R181W, P184A counted along it

For “GGCUAGAACUAGUGGAUCCCCCGGCGCCCGGCGGCUCGAGCCCGGGUAAGUGUCAAUAGUCUGCAUGCCGCCGGGCGCCAUGCCUGCAGGUCGACUCUAGAAAACAUG”, which binding signal (PUM1 PUF domain R5-RRP) is on record?
Its binding signal is 5.07 log2 enrichment (interaction score).

Which binding signal (PUM1 PUF domain R3-MRS) does the source give for “GGCUAGAACUAGUGGAUCCCCCGGCGCCCGGCGGCUCGAGCCCGGGUAAGUGUAAUUAGUCUGCAUGCCGCCGGGCGCCAUGCCUGCAGGUCGACUCUAGAAAACAUG” here?
The binding signal was 2.96 log2 enrichment (interaction score).

What about the binding signal (PUM1 PUF domain R3-RPG) of the same sequence?
The binding signal was 4.38 log2 enrichment (interaction score).

How did the binding signal (PUM1 PUF domain R6-VWA) turn out when “GGCUAGAACUAGUGGAUCCCCCGGCGCCCGGCGGCUCGAGCCCGGGUAAGUGAAAAUAGUCUGCAUGCCGCCGGGCGCCAUGCCUGCAGGUCGACUCUAGAAAACAUG” was run?
Its binding signal is 6 log2 enrichment (interaction score).

“GGCUAGAACUAGUGGAUCCCCCGGCGCCCGGCGGCUCGAGCCCGGGUAAGUGUACAUAGUCUGCAUGCCGCCGGGCGCCAUGCCUGCAGGUCGACUCUAGAAAACAUG” was tested. Which binding signal (PUM1 PUF domain R4-GNR) did it give?
Its binding signal is 1.04 log2 enrichment (interaction score).

What does the source list for “GGCUAGAACUAGUGGAUCCCCCGGCGCCCGGCGGCUCGAGCCCGGGUAAGUGUGAAUAGUCUGCAUGCCGCCGGGCGCCAUGCCUGCAGGUCGACUCUAGAAAACAUG”?
binding signal (PUM1 PUF domain R5-LWA): 1.01 log2 enrichment (interaction score); binding signal (PUM1 PUF domain R5-RRP): 1.27 log2 enrichment (interaction score)

With “GGCUAGAACUAGUGGAUCCCCCGGCGCCCGGCGGCUCGAGCCCGGGUAAGUGUAAGUAGUCUGCAUGCCGCCGGGCGCCAUGCCUGCAGGUCGACUCUAGAAAACAUG” as the sequence, how does the binding signal (PUM1 PUF domain R3-MRS) read?
The binding signal was 4.95 log2 enrichment (interaction score).

With “GGCUAGAACUAGUGGAUCCCCCGGCGCCCGGCGGCUCGAGCCCGGGUAAGUUUAAAUAGUCUGCAUGCCGCCGGGCGCCAUGCCUGCAGGUCGACUCUAGAAAACAUG” as the sequence, how does the binding signal (PUM1 PUF domain R7-RQL) read?
Its binding signal is 3.63 log2 enrichment (interaction score).

For “GGCUAGAACUAGUGGAUCCCCCGGCGCCCGGCGGCUCGAGCCCGGGUAAGUGUAAAUCGUCUGCAUGCCGCCGGGCGCCAUGCCUGCAGGUCGACUCUAGAAAACAUG”, which binding signal (PUM1 PUF domain R1-YWR) is on record?
Its binding signal is 4.68 log2 enrichment (interaction score).

“GGCUAGAACUAGUGGAUCCCCCGGCGCCCGGCGGCUCGAGCCCGGGUAAGUGUAUAUAGUCUGCAUGCCGCCGGGCGCCAUGCCUGCAGGUCGACUCUAGAAAACAUG” was tested. Which binding signal (PUM1 PUF domain R4-GNR) did it give?
The binding signal was 3.44 log2 enrichment (interaction score).

How did the binding signal (PUM1 PUF domain R4-PWN) turn out when “GGCUAGAACUAGUGGAUCCCCCGGCGCCCGGCGGCUCGAGCCCGGGUAAGUGUAAAUAGUCUGCAUGCCGCCGGGCGCCAUGCCUGCAGGUCGACUCUAGAAAACAUG” was run?
The binding signal was 2.08 log2 enrichment (interaction score).

What about the binding signal (PUM1 PUF domain R5-LWA) of the same sequence?
Its binding signal is 1.66 log2 enrichment (interaction score).

And the binding signal (PUM1 PUF domain R4-DFT)?
The binding signal was 3.18 log2 enrichment (interaction score).

What about the binding signal (PUM1 PUF domain R5-RRP) of the same sequence?
The binding signal was 3.17 log2 enrichment (interaction score).

And the binding signal (PUM1 PUF domain R6-VWA)?
Its binding signal is 4.02 log2 enrichment (interaction score).

Which results are given for “GGCUAGAACUAGUGGAUCCCCCGGCGCCCGGCGGCUCGAGCCCGGGUAAGUGUUAAUAGUCUGCAUGCCGCCGGGCGCCAUGCCUGCAGGUCGACUCUAGAAAACAUG”?
binding signal (PUM1 PUF domain R5-LWA): 3.28 log2 enrichment (interaction score); binding signal (PUM1 PUF domain R5-RRP): 4.7 log2 enrichment (interaction score)

“GGCUAGAACUAGUGGAUCCCCCGGCGCCCGGCGGCUCGAGCCCGGGUAAGUGUAAAUUGUCUGCAUGCCGCCGGGCGCCAUGCCUGCAGGUCGACUCUAGAAAACAUG” was tested. Which binding signal (PUM1 PUF domain R1-YWR) did it give?
Its binding signal is 4.46 log2 enrichment (interaction score).
